# Inconclusive results are not listed. A call without a number means that no potency is given here. Activity calls are given as the source filed them. Unless noted, calls come from the whole dose curve; as a rule, active = well fitted curve in the direction sought with a large enough effect; inconclusive = small, poorly fitted or top-dose-only effect, or another doubt; inactive = no such curve, though single readings can be large; an effect the other way counts as inactive or inconclusive.
# Legend:
# [1] = biological target: Aldehyde dehydrogenase, mitochondrial (Homo sapiens) (UniProt P05091); assay: qHTS for Inhibitors of the Aldehyde Dehydrogenase Family (ALDH2) Confirmatory screens (AID 2061303; active = well fitted inhibition curve with a large enough effect; title and protocol of this record describe different tests; note: nearly all actives have a fitted effect of over 45% in size; note: potency is the fitted concentration of half-maximal effect)
# [2] = biological target: Retinaldehyde dehydrogenase 3 (Homo sapiens) (UniProt P47895); assay: qHTS for Inhibitors of the Aldehyde Dehydrogenase Family (ALDH1A3) Confirmatory screens (AID 2061311); note: nearly all actives have a fitted effect of over 60% in size; note: potency is the fitted concentration of half-maximal effect
# [3] = biological target: Retinaldehyde dehydrogenase 3 (Homo sapiens) (UniProt P47895); assay: qHTS for Inhibitors of the Aldehyde Dehydrogenase Family (ALDH1A3) Validation screen (AID 2061312); note: nearly all actives have a fitted effect of over 45% in size; note: potency is the fitted concentration of half-maximal effect
# [4] = biological target: Retinal dehydrogenase 2 (Homo sapiens) (UniProt O94788); assay: qHTS for Inhibitors of the Aldehyde Dehydrogenase Family (ALDH1A2) Confirmation screens (AID 2061314); note: nearly all actives have a fitted effect of over 65% in size; note: potency is the fitted concentration of half-maximal effect
# [5] = biological target: Retinaldehyde dehydrogenase 3 (Homo sapiens) (UniProt P47895); assay: qHTS for Inhibitors of the Aldehyde Dehydrogenase Family (ALDH1A3) Primary screen (AID 2061315)
# [6] = qHTS for Inhibitors of the Aldehyde Dehydrogenase Family (ALDH1A2, ALDH1A3, ALDH2, ALDH3A1) (AID 2061307); note: nearly all actives have a fitted effect of over 50% in size; for potency: test system not described further here; potency is the fitted concentration of half-maximal effect
# [7] = biological target: Aldehyde dehydrogenase, mitochondrial (Homo sapiens) (UniProt P05091); assay: qHTS for Inhibitors of the Aldehyde Dehydrogenase Family (ALDH2) Primary screen (AID 2061308); note: nearly all actives have a fitted effect of over 55% in size; note: potency is the fitted concentration of half-maximal effect
# [8] = biological target: Aldehyde dehydrogenase 1A1 (Homo sapiens) (UniProt P00352); assay: qHTS for Inhibitors of the Aldehyde Dehydrogenase Family (ALDH1A1) Confirmatory screens (AID 2061316); note: nearly all actives have a fitted effect of over 65% in size; note: potency is the fitted concentration of half-maximal effect
Structure (SMILES),Potency [1],Potency [2],Potency [3],Potency [4],Potency [5],Potency [6],Potency [7],Potency [8]
Cc1nnc(-c2cc(-c3ccc(CO)cc3)ccn2)n1Cc1ccccc1,inactive,,,,,,,
COc1ccc2c(c1)CCc1c(C(=O)Nc3ccc(F)c(Cl)c3)noc1-2,inactive,,,,,,,
CCC(C)NC(=O)c1ccc(-c2cccc(C#N)c2)o1 (configuration not stated),inactive,,,,,,,
O=C(Nc1ccccc1Cl)c1cnc2ccc(C3CCNCC3)cn12,,inactive,inactive,inactive,inactive,,,
COc1cccc(OC2=NS(=O)(=O)c3ccccc32)c1,inactive,inactive,,inactive,inactive,inactive,inactive,
Cc1ccc(OCCn2c(CCNC(=O)c3ccccc3C(F)(F)F)nc3ccccc32)cc1,inactive,inactive,,inactive,inactive,inactive,inactive,
O=C(NC1CCCc2c1cnn2-c1ccc(F)cc1F)c1ccncc1 (configuration not stated),inactive,inactive,,inactive,inactive,inactive,inactive,
Cc1cc2occ(CN(C)CCN(C)Cc3cn(-c4cccc(C(F)(F)F)c4)c4ccccc34)c(=O)c2cc1C,inactive,inactive,inactive,inactive,inactive,inactive,inactive,10.1 µM (active)
Cc1cc(C)n2ncc(C(=O)Nc3ccc4c(c3)OCO4)c2n1,inactive,inactive,,inactive,inactive,inactive,inactive,
Cc1ccc(CNc2ccc(N3CCNCC3=O)cc2)cc1,inactive,14.2 µM (active),,10.1 µM (active),inactive,inactive,inactive,
Cc1cn([C@H]2C[C@H](N[S+](=O)([O-])Cc3ccc(Cl)cc3)[C@@H](CO)O2)c(=O)[nH]c1=O,inactive,inactive,,inactive,inactive,inactive,inactive,
Cc1nc2ccc(Nc3nc(Nc4c(C)cc(C=CC#N)cc4C)nc4nc[nH]c34)cc2s1,inactive,inactive,,inactive,inactive,10.1 µM (active),inactive,
FC(F)(F)c1ccccc1-c1nc(NCc2ccc(-c3cccnc3)cc2)c2ccccc2n1,inactive,10.1 µM (active),,inactive,inactive,inactive,inactive,
COc1ccc(C2Nc3ccccc3C(=O)N2Cc2ccc(Cl)cc2)cc1COc1ccc(NC(C)=O)cc1 (configuration not stated),3.98 µM (active),3.55 µM (active),,12.7 µM (active),inactive,2.25 µM (active),inactive,
Cn1nnnc1Sc1ncnc2scc(Br)c12,inactive,inactive,,inactive,inactive,inactive,inactive,
CC(=O)Nc1sc2c(c1-c1cc3ccccc3[nH]1)CCNC2,inactive,inactive,,28.3 µM (active),inactive,inactive,inactive,
c1cncc(CNc2ncnc3ccc(-c4ccoc4)cc23)c1,inactive,inactive,,inactive,inactive,inactive,inactive,
Cc1ccc(-c2nccc(=O)n2CC(=O)NCCc2ccccc2)cc1,inactive,inactive,,inactive,inactive,inactive,inactive,
NC(N)=NCCC[C@H](NC(=O)c1sccc1NS(=O)(=O)c1cccc2nsnc12)C(=O)O,inactive,inactive,inactive,inactive,inactive,inactive,inactive,inactive
O=C1c2ccccc2NC(c2ccc(-c3ccc(Br)cc3)o2)N1O (configuration not stated),0.891 µM (active),12.7 µM (active),,12.7 µM (active),inactive,11.3 µM (active),1 µM (active),
NC(=O)C1CCN(c2ncc(-c3ccc(Cl)cc3)s2)CC1,inactive,inactive,,inactive,inactive,12.7 µM (active),inactive,
COc1ccc(C=O)cc1COc1ccc(NC(C)=O)cc1,3.16 µM (active),15.8 µM (active),,3.18 µM (active),inactive,0.318 µM (active),inactive,
O=C(Nc1ccc(F)c(C(F)(F)F)c1)Nc1nnc(C2CCCCC2)s1,inactive,inactive,,inactive,inactive,inactive,8.91 µM (active),
COc1nc2ccc(Br)cc2cc1[C@@H](c1ccccc1)[C@@](O)(CCN(C)C)c1cccc2ccccc12,1.27 µM (active),8.96 µM (active),1.26 µM (active),1.79 µM (active),,0.896 µM (active),0.708 µM (active),0.142 µM (active)
Nc1ncnc2c1ncn2[C@@H]1O[C@H](CN[S+](=O)([O-])NC(=O)c2cccc(-c3noc(-c4ccccc4F)n3)c2)[C@@H](O)[C@H]1O,inactive,0.252 µM (active),,14.2 µM (active),,1.2 µM (active),inactive,
C[C@H]1CO[C@@H]2Cn3cc(C(=O)NCc4ccc(F)cc4F)c(=O)c(O)c3C(=O)N12,inactive,inactive,inactive,inactive,inactive,inactive,inactive,inactive
COc1ccc(CN2C(=O)c3ccccc3NC2c2ccc(OC)c(COc3ccc(NC(C)=O)cc3)c2)cc1 (configuration not stated),17.8 µM (active),2.24 µM (active),,6.34 µM (active),inactive,7.94 µM (active),inactive,

Structure (SMILES),Potency [1],Potency [2],Potency [3],Potency [4],Potency [5],Potency [6],Potency [7],Potency [8]
CCN1CCN(C(=O)N[C@@H](C(=O)N[C@@H]2C(=O)N3[C@@H]2SC(C)(C)[C@@H]3C(=O)O)c2ccccc2)C(=O)C1=O,inactive,inactive,inactive,inactive,inactive,inactive,inactive,inactive
O=C1CCCC2=C1C(c1cccnc1Cl)N=C(Nc1nc3ccccc3o1)N2 (configuration not stated),inactive,inactive,,22.5 µM (active),inactive,inactive,inactive,
C[C@@H](N)C(=O)Nc1ccc(Cl)cc1C(=O)c1ccc[nH]1,inactive,inactive,,inactive,inactive,inactive,inactive,
COc1cc(CNc2ncnc3ccc(-c4c(C)noc4C)cc23)cc(OC)c1OC,inactive,inactive,,inactive,inactive,inactive,inactive,
O=C(Nc1ccccc1)OCc1c(-c2ccccc2)no[n+]1[O-],inactive,inactive,,inactive,inactive,11.3 µM (active),inactive,
O=[S+]([O-])(NCc1nccs1)c1ccc(Nc2nc(-c3ccccc3)cs2)cc1,inactive,inactive,,inactive,inactive,inactive,inactive,
O=C1NS(=O)(=O)c2cc3c(cc21)C(=O)NS3(=O)=O,inactive,inactive,,inactive,inactive,inactive,inactive,
Oc1cc(Nc2cccnc2)cc2cccnc12,inactive,0.283 µM (active),,inactive,,inactive,inactive,
NC1CCN(c2cnc3c(O)ccc(C(=O)O)c3c2)CC1,inactive,20.1 µM (active),,14.2 µM (active),inactive,inactive,inactive,
Oc1cc(Nc2ccccc2)cc2cccnc12,inactive,0.283 µM (active),,inactive,,inactive,inactive,
CC(C)c1ccccc1-c1ncc(F)c(NCc2ccc(-c3cccnc3)cc2)n1,5.01 µM (active),8.96 µM (active),,inactive,,14.1 µM (active),inactive,
C=C(C(=O)OC)C1CCC2(C)C(O[C@@H]3O[C@H](CO)[C@@H](O)[C@H](O)[C@H]3O)CC(=O)C(C)C2C1O (some centres not stated),inactive,11 µM (active),,inactive,,inactive,inactive,
CCCCC(=O)N1CCC(C(=O)Nc2ccc([S+](=O)([O-])Nc3nccs3)cc2)CC1,inactive,inactive,,inactive,inactive,inactive,inactive,
COc1ccc(-c2nc3ccccc3s2)cc1,inactive,1.42 µM (active),,inactive,,1.7 µM (active),inactive,
O=C(O)c1ccc2c(c1)C(=O)N([C@]1(C(=O)O)C[C@H]1c1ccccc1)C2=O,inactive,inactive,,inactive,inactive,inactive,inactive,
Nc1ccc(S(=O)(=O)N2CCN(S(=O)(=O)c3c(F)cccc3F)CC2)cc1,inactive,inactive,,inactive,inactive,inactive,inactive,
NC(=O)C1CCN(c2nc(-c3ccc([N+](=O)[O-])cc3)cs2)CC1,25.1 µM (active),22.5 µM (active),,3.18 µM (active),inactive,11.3 µM (active),inactive,
Cc1ccccc1C[C@H](C(=O)O)N1C(=O)c2ccc(C(=O)O)cc2C1=O,inactive,inactive,,inactive,inactive,inactive,inactive,inactive
FC(F)(F)c1cc(N2CCN(C(=S)Nc3cc(Cl)ccn3)CC2)cc(C(F)(F)F)c1,inactive,inactive,,inactive,inactive,inactive,inactive,22.5 µM (active)
Cc1nc2ccccn2c1P(=O)(c1ccccc1)c1ccccc1,inactive,inactive,,inactive,inactive,inactive,inactive,inactive
Cc1cc2c(s1)c1cnn(Cc3c(Cl)ccc(C)c3F)c(=O)c1n2C,inactive,inactive,,inactive,inactive,inactive,inactive,inactive
CC(C)(CC(=O)N1CCCC1)NCC(=O)N1C[C@@H](F)C[C@H]1C#N,inactive,inactive,,inactive,inactive,inactive,inactive,inactive
O=C(O)c1ccc(S(=O)(=O)N[C@H](Cc2ccc(C(F)(F)F)cc2)C(=O)O)cc1,inactive,inactive,,inactive,inactive,inactive,inactive,inactive
CC(C)(C)OC(=O)N1CCN(c2ccc(NCc3cnc(-c4ccc(C#N)cc4)o3)cc2)CC1,0.4 µM (active),inactive,,inactive,inactive,0.252 µM (active),0.316 µM (active),inactive
CC(=O)Nc1sc2c(c1-c1cnn(C(C)=O)c1)CCNC2,inactive,inactive,,inactive,inactive,inactive,inactive,
Fc1cc(Nc2nc(-c3ccncc3)nc3ccccc23)ccc1N1CCCCC1,inactive,11.3 µM (active),,0.712 µM (active),inactive,inactive,inactive,3.57 µM (active)

# From PubChem BioAssay (NCATS)
